# Only some compounds are listed: those with a hit (about 2.9% of all), similar ones and a draw of the others.
# HEK293 viab: cell viability loss counter-screen | AID 1671193 | Potency, µM (series often up to 57.1 µM), without a hit: at the top dose activity change, negative = cytotoxicity, usual class: cytotoxic | 150,000 tested, 0.12% active | HEK-293-SNCA-luc viability, GF-AFC fluorescence, 24 h;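 further: potency means the concentration at half of the fitted maximal effect; 0% = DMSO-treated cells and -100% = medium-only wells without cells; nearly all actives have a fitted effect of over 30% in size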
#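 HEK-293-SNCA-luc cells (1500/well) plated 24 h, then exposed 24 h to a dilution series; GF-AFC added 30 min at 37C, fluorescence 405/540 nm; normalised to medium-only and DMSO wells, Hill fit.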
# IP6K1 inhibitor: IP6K1 kinase inhibition; Q92551; IP6K1 kinase, ADP-Glo luminescence, 2 h; hits give low values; activity change, % (series mostly up to about 58 µM); 140,000 tested, 0.81% active; in the data active means activity change below about -25%; further: on the % scale 0 is the no-effect control and ±100 the full control effect
# Target sequence (Q92551 whole entry, looked up): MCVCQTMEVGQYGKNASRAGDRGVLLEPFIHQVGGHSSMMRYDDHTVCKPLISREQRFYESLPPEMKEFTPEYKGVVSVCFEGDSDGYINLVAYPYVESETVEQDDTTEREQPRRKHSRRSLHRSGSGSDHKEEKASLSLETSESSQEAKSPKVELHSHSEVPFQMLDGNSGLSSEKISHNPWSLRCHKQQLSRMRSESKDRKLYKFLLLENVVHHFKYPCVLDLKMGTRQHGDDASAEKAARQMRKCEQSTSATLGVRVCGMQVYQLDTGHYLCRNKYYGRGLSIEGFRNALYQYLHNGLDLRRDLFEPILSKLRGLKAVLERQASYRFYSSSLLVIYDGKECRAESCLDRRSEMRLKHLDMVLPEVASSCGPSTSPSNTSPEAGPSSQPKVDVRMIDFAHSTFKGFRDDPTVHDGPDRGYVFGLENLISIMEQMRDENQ
#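 ADP-Glo luminescence measures ADP made by human IP6K1 during a 2 h RT reaction with ATP/IP6 (mix at 1.3 mM/130 uM); top library doses 57.5 and 19.1 uM final.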
# KDM5B inhibitor: inhibitors of human KDM5B histone demethylase; Q9UGL1; KDM5B demethylase, FDH-coupled NADH fluorescence (FDH is formaldehyde dehydrogenase); Potency, µM (top dose mostly 57.7 µM), actives largely listed as inhibitors; 220,000 tested, 2.6% active; AID 1347165; further: potency means the concentration at half of the fitted maximal effect; 0% is about no effect; nearly all actives have a fitted effect of over 70% in size
#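 KDM5BΔAP (200 nM final) in 50 mM HEPES pH 7.5, 0.01% Tween-20 was preincubated 10 min at RT with compound over a concentration range. Substrate mix (H3K4me3 12.5 µM, α-KG 25 µM, Fe²⁺, ascorbate, NAD⁺, FDH) was added, and NADH fluorescence change over 30 min gave dose-response curves.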
# SNCA expr inhib: SNCA gene expression inhibition. Potency, µM (top dose mostly 57.2 µM), without a hit: at the highest dose activity change, negative = inhibition, hits mostly inhibitors. HEK-293 SNCA-luciferase knock-in, luminescence, 24 h. 140,000 tested, 0.17% active. AID 1671194;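 further: potency means the concentration at half of the fitted maximal effect; plate controls were DMSO cells for no effect and cell-free wells for full effect; nearly all actives have a fitted effect of over 45% in size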
# * hit, by the source's call; i = inactive; ? = inconclusive; nt = no result shown; [ ] = another dose, or the depositor's remark. Unless noted, the call rests on the fitted dose curve; in most records, active means well fitted curve in the direction sought with a large enough effect; inconclusive means small, poorly fitted or top-dose-only effect, or another doubt; inactive means no such curve, though single readings can be large; an effect the other way counts as inactive or inconclusive.
SMILES,HEK293 viab,IP6K1 inhibitor,KDM5B inhibitor,SNCA expr inhib
Cc1cc2c(-c3cccc(O)c3)nc(-c3c(C)noc3C)cc2[nH]1,-10%[87.6 µM],-13,i,74%[87.6 µM]
Cc1ccc(C(CC(=O)N2CCCCC2)c2cn(C)c3ccccc23)cc1 (centres undefined),-14%,21,?,-7%
O=C(NCCN1CCCCC1)C1(CCO)CCN(c2ncccn2)C1 (centres undefined),-7%,-8,25µM*,9%
CSCCNC(=O)[C@@H]1CCCN1c1nccc(Nc2ccccc2Cl)n1,4%[12.5 µM],0,nt,-27%
CC(C)CNC(=O)c1cc(-c2ccccc2F)cc2c1OCCN2Cc1cccnc1,?,-21,32µM*,?
Cc1noc(-c2ccn3c(CNC(=O)Cc4cccc(F)c4)nnc3c2)n1,14%,39,28µM*,27%
Cc1noc2c(-c3cccnc3NCCCn3ccnc3)cc(-c3ccccc3)nc12,-26%[87.6 µM],-13,35µM*,?
CCC(O)c1cc2n(n1)CCN(C(=O)c1ccc(-c3ccccc3)n1C)C2 (centres undefined),-7%,6,i,-8%
COCC(=O)N1CCCC(C(=O)N2CCC(N3CCOCC3=O)CC2)C1 (centres undefined),7%,11,nt,-5%
Cn1nccc1CN1CCCC2(COc3ccccc3C(=O)N2)C1 (centres undefined),?,7,40µM*,?
Cc1ccc(-c2cc3c(ccn3C)c(C(=O)NCc3cccnc3)n2)cn1,-9%[87.6 µM],7,i,60%[87.6 µM]
O=C(OCc1ccc(Cl)cc1)c1ccc(CN2CCCC2=O)cc1,nt,nt,i,nt
CCc1nc2c(=O)n(CC(=O)N3CCN(c4cccc(C)c4C)CC3)nc(C)c2s1,3%,30,i,-31%
O=C(/C=C/c1ccc(O)cc1)c1ccc(-c2ccccc2)cc1,nt,nt,i,nt
Cc1cc(S(=O)(=O)N2CCN(C)CC2)c(C)cc1Cl,nt,nt,i,nt
O=C(Nc1ccc(Cl)cc1Cl)c1ccc2ccnn2c1,4%[87.6 µM],-6,?,3%[87.6 µM]
O=C1CC2(CCN(CC3CCCCC3)CC2)Oc2ccccc21,-7%[87.6 µM],10,32µM*,4%[87.6 µM]
CC(=O)N1CCCC1C(=O)Nc1ccc(-c2nc3ccccc3o2)cc1 (centres undefined),-3%,-5,28µM*,131%
Cc1nc(-c2cccs2)c(CC(=O)Nc2ccc3c(c2)OCCO3)s1,nt,nt,i,nt
Cc1cccc(OCC(=O)N2CCC3(CC2)CN(c2ncccn2)CC3CO)c1 (centres undefined),10%,-5,20µM*,9%
CN(C)C(=O)c1cc(C(C)(C)C)c2cccn2n1,3%[87.6 µM],-9,i,212%[87.6 µM]
COc1ccc(-c2nn(-c3ccc(C)cc3C)c(OC(C)=O)c2-c2ccc(NC(C)=O)cc2)c(OC)c1,16%,1,32µM*,6%
CC1(CCCCN2CCOCC2)COc2ccc(C(=O)Nc3cccnc3)cc2N1 (centres undefined),-4%[87.6 µM],10,?,62%[87.6 µM]
CC(C)Oc1ccccc1CN1CCC2(CC1)CN(c1ncccn1)CC2CO (centres undefined),-3%,5,?,6%
COCCNc1nc(-c2ccccc2C(F)(F)F)nc2ccccc12,-20%,nt,nt,-1%
SMILES,HEK293 viab,IP6K1 inhibitor,KDM5B inhibitor,SNCA expr inhib
CCCc1noc(-c2cccn3c(CNC(=O)Cc4ccc(Cl)cc4)nnc23)n1,-12%,1,25µM*,-15%
CCc1nc2c(c(-c3ccc(Cl)cc3)n1)CCN(CC1CC1)CC2,-7%[87.6 µM],-1,28µM*,20%[87.6 µM]
COc1ccc(F)cc1-c1ccc(C=O)cc1,3%[87.6 µM],-14,50µM*,-8%[87.6 µM]
C=CCOc1cccc(-c2nc(C(=O)NCc3cccc(F)c3)cs2)c1,4%,-12,?,-5%
C#CCNC(=O)c1nc(-c2cc(Cl)cc(Cl)c2)c2ccccn12,3%[87.6 µM],10,10µM*,-26%[87.6 µM]
CN(Cc1ccccc1)C(=O)c1cc(-c2ccncc2)nc2ccccc12,nt,nt,i,nt
COc1cccc(C(=O)N2CCC(N3C(=O)c4c(c(C)nn4-c4ccccc4)C3C)CC2)c1 (centres undefined),nt,4,nt,nt
C[S+](=O)([O-])c1ccc(-c2nc(C(=O)NCCc3ccc(Cl)cc3)n3ccccc23)cc1,-1%,19,89µM*,22%
CN(C)c1ccc(C(=O)N2CCN3C(=O)c4cc(-c5ccc6c(c5)OCO6)ccc4NC(=O)[C@H]3C2)cc1,1%,15,35µM*,?
COc1ncccc1-c1cnc2[nH]cc(CC(=O)Nc3nc(C)cs3)c2c1,-28%[87.6 µM],-17,i,13%[87.6 µM]
CN(C)C[C@@H]1CN(c2ccccn2)C[C@H]1NC(=O)CCn1cccn1,12%,18,?,-4%
CN(C)c1ccc(-c2noc([C@@H]3CCCN3Cc3cnc4ccccc4c3)n2)cn1,-20%[87.6 µM],18,28µM*,-39%[87.6 µM]
O=C(Nc1cn[nH]c1-c1nc2ccc(CN3CCOCC3)cc2[nH]1)NC1CC1,?,-2,nt,24µM*
Cc1noc(-c2ccccc2OC2CCN(S(C)(=O)=O)C2)n1 (centres undefined),10%,18,22µM*,?
O=C(Nc1ccc(F)cc1F)C1(CCO)CCN(c2ncccn2)C1 (centres undefined),6%,12,25µM*,-2%
CCc1nn(-c2ccccc2)c(Oc2ccc(C)cc2)c1CCC(=O)N1CCSCC1,-10%,-15,i,-17%
CN(C)CCCOc1ccc(-c2cnc(N)cn2)cn1,-2%,-11,32µM*,-9%
COc1nccnc1NC1CCN(C(=O)Cc2ccccc2F)CC1,-13%,-3,35µM*,-22%
COc1ccccc1C(=O)N[C@@H]1CN(c2ncccn2)C[C@H]1CN(C)C,2%,5,?,1%
CC(C)c1nccn1CCCNC(=O)c1ccc(NC2CCC(O)CC2)nc1 (centres undefined),1%,2,28µM*,7%
COc1ccc(-c2cc(C[C@H]3CNCC[C@H]3CC(=O)Nc3ccccc3)no2)cc1,2%[87.6 µM],-2,?,17%[87.6 µM]
COc1ccc(OC)c(CN2CCCn3nc(C)c(-c4ccccc4C(C)C)c32)c1,-29%[87.6 µM],19,?,?
COc1cccc(-c2cc(C(=O)NC3CCCC3)c3cnn(C)c3n2)c1,nt,-4,nt,nt
CCN1CCN(CC(=O)NCc2ccc3[nH]c(-c4ccc(F)cc4)c(C)c3c2)CC1,4%,2,32µM*,34%
COc1ccc(Nc2ccnc(N3CCN(C(=O)c4ccccc4F)CC3)n2)cc1,-10%,24,nt,-11%
COc1cc([N+](=O)[O-])ccc1NC(=O)c1nc2ccccc2n(C)c1=O,6%,17,i,18%
COCCN1CCCCCC(O)c2cc(C(=O)NC3CCC3)ccc21 (centres undefined),5%,0,32µM*,31%

# Compound activity (PubChem BioAssay)
